According to PubChem BioAssay:
Entries with a potency or affinity are not part of this list. The source made the active and inactive calls.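 Rule for the calls: active = a dose-response fit showing signal loss, with half-maximal concentration no higher than twice the top tested dose; inconclusive = flat fit between 30% and 70% signal loss, or poor fit; inactive = the rest.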

Assay: HepG2 cell cytotoxicity, dose response, cytotoxicity control, cherry-picks, set 2 (AID 687002)
Details: HepG2 viability, ATP luminescence (CellTiter-Glo), 48 h; series mostly up to 26 µM

| SMILES | outcome |
| --- | --- |
| CCS(=O)(=O)N1CCCCN2[C@H](CO)[C@@H](c3ccc(-c4ccc(C#N)cc4)cc3)[C@@H]2C1 | inactive |
| O=C(Cc1ccccc1)N[C@H]1C=C[C@@H](CC(=O)N2CCOCC2)O[C@H]1CO | inactive |
| C[C@@H]1CN([C@H](C)CO)C(=O)c2cc(NC(=O)Nc3cccc4ccccc34)ccc2O[C@H]1CN(C)C(=O)Nc1ccc(C(F)(F)F)cc1 | inactive |
| O=C(NC1CCCC1)N1CCCCN2[C@H](CO)[C@@H](c3ccc(-c4cncnc4)cc3)[C@H]2C1 | inactive |
| O=C(C[C@H]1C=C[C@H](NC(=O)C2CCC2)[C@@H](CO)O1)NC1CCC1 | inactive |
| CC(C)(C)NC(=O)CSc1ncnc2c1cnn2-c1ccccc1 | inactive |
| COc1ccc(-c2cnc3c(c2)C(=O)N([C@@H](C)CO)C[C@@H](C)[C@@H](CN(C)S(C)(=O)=O)O3)cc1 | inactive |
| C/C=C/c1cnc2c(c1)C(=O)N([C@@H](C)CO)C[C@@H](C)[C@@H](CN(C)C(=O)C1CCCCC1)O2 | inactive |
| C[C@@H]1CN([C@H](C)CO)C(=O)c2c(c3ccccc3n2C)-c2ccccc2CO[C@H]1CN(C)S(=O)(=O)c1cccs1 | inactive |
| Cc1cccc(C)c1NC(=O)C1NC(=O)CC1c1ccccc1 (stereo not drawn) | inactive |
| CCC(=O)N1[C@@H]2Cn3c(ccc(C4=CCCCC4)c3=O)[C@H]1[C@@H](C(=O)N[C@H](C)c1ccccc1)[C@@H]2CO | inactive |
| C/C=C/c1ccc2c(c1)O[C@H](CN(C)S(=O)(=O)c1ccccc1)[C@H](C)CN([C@@H](C)CO)S2(=O)=O | inactive |
| COc1ccc(NC(=O)Nc2ccc3c(c2)C(=O)N([C@@H](C)CO)C[C@@H](C)[C@H](CN(C)C(=O)Cc2ccccc2)OCCCC[C@H](C)O3)cc1 | inactive |
| Cc1cccc(C)c1NC(=O)C(CCc1ccccc1)N1CCN(CCN(C)C)CC1 (stereo not drawn) | inactive |
| Cc1cccc(C)c1NC(=O)C(C)N1CCCCC1 (stereo not drawn) | inactive |
| Cc1noc(C)c1S(=O)(=O)Nc1ccc2c(c1)C(=O)N([C@@H](C)CO)C[C@H](C)[C@@H](CN(C)Cc1ccc3c(c1)OCO3)OCCCC[C@@H](C)O2 | inactive |
| CCCNC(=O)N1C[C@@H]2[C@H](c3ccccc31)[C@H](CO)N2Cc1ccc(OC)cc1 | inactive |
| O=C(c1cccc(F)c1)N1C[C@@H]2[C@H](c3ccccc31)[C@H](CO)N2Cc1cocn1 | inactive |
